Screen size: about 220,000 compounds; about 2,000 (0.91%) were called active. Roughly 2% stayed inconclusive and do not appear here. No stated cut-off is given here; in the data, inconclusive means inhibition above about 80% without an active follow-up result; inactive means below that; test concentration not stated here. Not all results are given here. Results with a measured potency or affinity are listed apart.

These results are taken from PubChem BioAssay AID1626 (SRMLSC, 2009).

A short description of this assay: M. tuberculosis H37Rv growth inhibitors, H37Rv strain (AID 1626).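 Further: bacteria incubated seven days before Alamar blue readout; 0% = bacteria only wells and 100% = bacteria with antibiotic wells.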 The settings on record: hits give high values, concentration not given here.
The inhibition is the change of the read-out against control, counted positive when it falls. Take `CCCn1c(SCC(=O)Nc2ccc(OC)cc2[N+](=O)[O-])n[nH]c1=O`: the inhibition was 1.11% (inactive). With `O=C1Nc2ccccc2N(O)N1c1ccc(Cl)cc1`, the inhibition is -3.86% (inactive).

As to `O=C(C1=C[C@@H](C2CC2)C[C@@H](OCc2ccc(CO)cc2)O1)N1CCN(Cc2ccccc2)CC1`, the inhibition was 0.13% (inactive). Next, `O=C(CCC(=O)N1CCN(c2ccccn2)CC1)Nc1nnc(C(F)(F)F)s1`: -6.15% (inactive). Consider `COc1ccccc1N1CCN(C(=O)COc2ccc(S(=O)(=O)NC(C)(C)C)cc2)CC1`, for which the inhibition was 0.98% (inactive).

For the compound `CN1CC=C(c2c[nH]c3ccccc23)CC1`, the inhibition is -7.46% (inactive). For the compound `O=C(Nc1ccc2c(c1)OCO2)c1ccc(Br)s1`, the inhibition was 9.98% (inactive). Next, `Cc1nn(-c2ccccc2)c(C)c1C(=O)Nc1ccc(N2CCOCC2)cc1`: -4.12% (inactive). Next, `O=C(Nc1nnc(-c2ccco2)o1)C1CC1`: 4.4% (inactive); `O=C(Nc1nnc(-c2ccco2)o1)c1ccc(N2C(=O)CCC2=O)cc1`: -1.43% (inactive).

Consider `CN(C)S(=O)(=O)c1ccc(C(=O)Nc2nnc(-c3ccco3)o2)cc1`, for which the inhibition was -14.7% (inactive).

`O=C(Nc1nnc(-c2ccco2)o1)c1ccc(S(=O)(=O)N2CCCC2)cc1`: the inhibition was 41.6% (inactive).

On to `CCC(=O)Nc1nnc(-c2ccco2)o1`, for which the inhibition is 10.2% (inactive). For `CC(=O)Nc1nnc(-c2ccco2)o1` the value was 0.62% (inactive); for `CCN(c1ccccc1)S(=O)(=O)c1ccc(C(=O)Nc2nnc(-c3ccco3)o2)cc1`, 61.3% (inactive); for `COCCCNC(=O)CN(c1cc(Cl)ccc1OC)S(=O)(=O)c1ccc(C)c([N+](=O)[O-])c1`, -9.07% (inactive). Turning to `O=C(c1ccco1)N1CCN(c2ccc(S(=O)(=O)N3CCCC3)cc2)CC1`, the inhibition was -12.6% (inactive). For `Cc1ccc(NCCNc2ccc(C)cc2)cc1` the value was 5.4% (inactive).

On to `C[N+](C)(CC#Cc1ccccc1)CC(=O)c1ccc(Cl)cc1`, for which the inhibition is 0.9% (inactive). As to `Cc1ccc(-c2cc(C(=O)N/N=C/c3c(C)nn(C)c3C)c3ccccc3n2)c(C)c1`, the inhibition is -2.59% (inactive). For `CCCc1nnc2n1N=C(c1ccc([N+](=O)[O-])cc1)CS2` the value was 3% (inactive). Turning to `O=C(Cc1ccccc1)Nc1nnc(-c2ccco2)o1`, the inhibition is 1.37% (inactive). Next, `Cc1cccc(C)c1NC(=O)c1ccc([N+](=O)[O-])s1`: 11.5% (inactive); `O=C(Nc1nnc(-c2ccco2)o1)c1cccc(N2C(=O)CCC2=O)c1`: 2.38% (inactive). Consider `Cn1nnc(NC(=O)c2ccc3ccccc3c2)n1`, for which the inhibition was 0.14% (inactive). On to `Cc1cccc(C(=O)Nc2nnc(-c3ccncc3)o2)c1`, for which the inhibition was 62.6% (inactive). For `O=C(COc1ccccc1)Nc1nnc(-c2ccco2)o1` the value was -3.85% (inactive); for `O=C(Nc1ccncc1)c1ccc2ccccc2c1`, 1.37% (inactive).

Consider `Cc1cccc(NC(=O)c2ccc([N+](=O)[O-])s2)c1C`, for which the inhibition is 53.1% (inactive). Next, `COc1ccc(OC)c2c(C)cc(N3CCN(C(=O)c4ccc(F)cc4)CC3)nc12`: 8.6% (inactive); `O=C(/C=C/c1ccco1)Nc1ccccc1N1CCCCC1`: 10.2% (inactive).

Turning to `Cc1c(NC(=S)N/C(=N/S(=O)(=O)c2ccc(Cl)cc2)c2ccccc2)c(=O)n(-c2ccccc2)n1C`, the inhibition was 3.87% (inactive). In the case of `Cc1ccc(S(=O)(=O)Nc2cccc(C(=O)Nc3cc(C)ccn3)c2)cc1`, the inhibition is 7.87% (inactive). As to `Cc1ccc(C2=NC3(CCCCCC3)NC2=S)cc1`, the inhibition was 7.91% (inactive). Next, `Clc1cccc(-c2ccc(C=Nc3ccc(N4CCOCC4)cc3)o2)c1`: 32.1% (inactive). Next, `Cc1ccc(Cl)cc1-c1ccc(C=Nc2ccc(N3CCOCC3)cc2)o1`: 9.51% (inactive). For `COc1cccc(CN2CCCCC2C(=O)O)c1` (stereo not given) the value was -3.4% (inactive); for `Clc1cccc(-c2nc(NCCCN3CCOCC3)c3ccccc3n2)c1`, 15% (inactive); for `Clc1ccc(-c2nc(NCCN3CCOCC3)c3ccccc3n2)cc1`, 11.1% (inactive). As to `COc1ccc(-c2nn(-c3ccccc3C)cc2CNC(C)c2cn(C)nc2C)cc1F` (stereo not given), the inhibition was -2.3% (inactive). With `COc1ccc(NC(=O)CSc2nnc(Cn3c(=O)sc4ccccc43)n2C)cc1OC`, the inhibition was -2.38% (inactive).

With `CCOC(=O)c1sc2nc(Cc3ccc(Cl)cc3)[nH]c(=S)c2c1C`, the inhibition is 62.6% (inactive).

Take `CCOC(=O)c1sc2nc(C)n(N)c(=O)c2c1C`: the inhibition was 3.43% (inactive). Next, `CCC(=NCc1ccc2c(c1)OCO2)c1c(O)n(C)c(=O)n(C)c1=O`: -0.05% (inactive); `Clc1cccc(Cl)c1/C=N/Nc1c(Cl)cncc1Cl`: -5.97% (inactive). With `COc1ccc(/C=C2\C(=O)c3ccccc3OC2c2ccccc2)cc1` (stereo not given), the inhibition was 0.26% (inactive). For `Cc1ccc(N=Cc2ccc[nH]2)c(O)c1` the value was -2.8% (inactive). Next, `O=C(N/N=C/c1ccc[nH]1)c1ccccc1O`: -6.87% (inactive).

In the case of `Cc1ccc(CCSc2ccc(F)cc2)cn1`, the inhibition was 0.68% (inactive). Next, `O=C(O)CCc1ccc(-c2ccc(Cl)cc2)o1`: 62.7% (inactive); `CN1CCN(Cc2ccc(-c3ccc(Cl)cc3)o2)CC1`: 4.34% (inactive); `O=C(COCC(=O)N1CCOCC1)N1CCOCC1`: -0.86% (inactive).

Regarding `COc1ccc(OC)c(-n2nnnc2SCC(=O)Nc2nc(C)c(C)s2)c1`, the inhibition was -6.27% (inactive).

Consider `COc1ccc(C(=O)Nc2ccccc2Cc2ccccc2)c(OC)c1`, for which the inhibition is 12.6% (inactive). Next, `CCOCCOC(=O)c1ccc(-n2cnc(C)n2)nc1`: 1.52% (inactive); `C=CCOC(=O)c1ccc(-n2cnc(C)n2)nc1`: 34.4% (inactive). For `CC(C)CN1CCN(Cc2ccc(Oc3ncccn3)cc2)CC1CCO` (stereo not given) the value was -12.7% (inactive).

Consider `Cc1ccc(CNC(=O)c2ccc(Br)o2)cc1`, for which the inhibition was 6.85% (inactive).

`O=C(Nc1ccc2oc(-c3cccnc3)nc2c1)c1ccc(Br)o1`: the inhibition is -4.68% (inactive). Regarding `O=C(Nc1cccc(NC(=O)c2cccs2)c1)c1ccco1`, the inhibition was -1.16% (inactive). Next, `O=C(NCc1cccnc1)c1ccc([N+](=O)[O-])o1`: 9.87% (inactive). `O=C(Nc1ccc2oc(-c3cccnc3)nc2c1)c1ccco1`: the inhibition was -0.84% (inactive).

For the compound `Cc1cccc(NC(=O)COC(=O)c2ccc([N+](=O)[O-])o2)c1C`, the inhibition was -1.87% (inactive). As to `Cc1ccccc1NC(=O)c1ccc([N+](=O)[O-])o1`, the inhibition was -5.26% (inactive).

Turning to `COc1cc(NC(=O)c2ccc([N+](=O)[O-])o2)ccc1NC(=O)c1cccs1`, the inhibition was 11.9% (inactive).
